Experimental data published in PubChem BioAssay (EPA / NIEHS).
Records with an inconclusive call do not appear. Active and inactive are the calls of the source. How the source made its calls, unless noted: active means hit-call score of the fitted dose curve at least 0.9, where 1 is the maximum; inactive means score below 0.9.

What was measured:
[1] = system: DIO1 (gene 1733); assay: CCTE_GLTED_hDIO1: CCTE's human Deiodinase 1 (DIO1) Inhibition Assay, Great Lakes Toxicology and Ecology Division (GLTED) Lab (AID 2283987; active means hit-call score of the fitted dose curve at least 0.9, where 1 is the maximum;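 further: isolated human DIO1 enzyme in a cell-free setup rather than cells; enzyme activity read as free iodide liberated from substrate via Sandell-Kolthoff colorimetry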)
Procedure, shortened: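 Cell-free human DIO1 enzyme incubated 3 h with test chemical; iodide freed from substrate then measured by Sandell-Kolthoff absorbance. Run in triplicate; loss of signal relative to DMSO taken as inhibition.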

[2] = molecular target: Nucleoli Translocation, AR (gene 367) (UniProt P10275); assay: UPITT_HCI_U2OS_AR_TIF2_Nucleoli_Antagonist: University of Pittsburgh U2OS Androgen Receptor-Transcriptional Intermediary Factor 2 (AR-TIF2) Antagonism High Content Imaging Assay for Nucleoli Translocation (AID 2283997; active means hit-call score of the fitted dose curve at least 0.9, where 1 is the maximum)
Procedure, shortened: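 U2OS cells expressing RFP-tagged human AR and GFP-tagged TIF2 were imaged by high-content fluorescence microscopy for red AR signal in the nucleolar region. Compounds were screened at 20 uM final (0.2% DMSO), with activity fitted relative to DHT as baseline.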

[3] = molecular target: Nucleoli Translocation, AR (gene 367) (UniProt P10275); assay: UPITT_HCI_U2OS_AR_TIF2_Nucleoli_Agonist: University of Pittsburgh U2OS Androgen Receptor-Transcriptional Intermediary Factor 2 (AR-TIF2) Agonism High Content Imaging Assay for Nucleoli Translocation (AID 2283998; active means hit-call score of the fitted dose curve at least 0.9, where 1 is the maximum)
Procedure, shortened: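 U2OS cells expressing RFP-tagged human AR and GFP-tagged TIF2; red fluorescence in nucleoli quantified by high-content imaging. Primary screen at 20 uM final (0.2% DMSO); concentration-response 0.195–50 uM (0.5% DMSO), fitted upward versus DMSO.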

[4] = molecular target: Ratio of Nucleoli Translocation and Cytoplasm, AR (gene 367) (UniProt P10275); assay: UPITT_HCI_U2OS_AR_TIF2_Nucleoli_Cytoplasm_Ratio_Antagonist: University of Pittsburgh U2OS Androgen Receptor-Transcriptional Intermediary Factor 2 (AR-TIF2) Antagonism High Content Imaging Assay for Ratio of Nucleoli Translocation and Cytoplasm (AID 2283999; active means hit-call score of the fitted dose curve at least 0.9, where 1 is the maximum;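 further: antagonists lower the DHT-driven ratio of nucleolar to cytoplasmic red signal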)
Procedure, shortened: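 Human osteosarcoma U2OS line, AR fused to RFP, coactivator TIF2 fused to GFP. Cpds 20 uM final, 0.2% DMSO (screen); 0.195–50 uM final, 0.5% DMSO (CRC). Endpoint: nucleoli/cytoplasm red signal ratio, DHT as baseline, loss-of-signal antagonist mode.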

[5] = TOX21_TRB_BLA_Antagonist_Followup_viability: Viability Assessment in the Tox21 Thyroid Hormone Receptor beta Antagonism Beta-lactamase (BLA) Follow-Up Assay (AID 2283961; active means hit-call score of the fitted dose curve at least 0.9, where 1 is the maximum)
Procedure, shortened: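 HEK293T cells with GAL4-human TRβ LBD and UAS-bla reporter, 3,000 cells/well in 2% charcoal-stripped FBS medium; 11-point concentrations in triplicate, 18 h at 37C. Viability from ATP by CellTiter-Glo luminescence, 30 min RT, same plates.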

[6] = TOX21_TR_RXR_BLA_Antagonist_Followup_viability: Viability Assessment in the Tox21 Thyroid Hormone Receptor beta Retinoid X Receptor alpha (RXRa) Antagonism Beta-lactamase (BLA) Follow-Up Assay (AID 2283979; active means hit-call score of the fitted dose curve at least 0.9, where 1 is the maximum)
Procedure, shortened: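 RXRa-UAS-bla HEK293T cells seeded 2,500/well in phenol red-free DMEM with 2% charcoal-stripped FBS, attached 5 h, then exposed to compounds at 11 concentrations in triplicate for 16 h at 37C/5% CO2. Viability read by CellTiter-Glo ATP luminescence; bidirectional fit versus DMSO.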

[7] = molecular target: THRB (gene 7068) (UniProt P10828); assay: TOX21_TRB_COA_Antagonist_Followup_ratio: Tox21 Thyroid Hormone Receptor beta Antagonism through Coactivator Recruitment Follow-Up Assay, Ratio (AID 2283967; active means hit-call score of the fitted dose curve at least 0.9, where 1 is the maximum)
Procedure, shortened: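 Cell-free TR-FRET coactivator recruitment with GST-tagged TRβ LBD (5.0 nM) and fluorescein-labeled SRC-2 peptide (200 nM) detected by terbium anti-GST antibody (2 nM). The 520:495 nm emission ratio was normalized to DMSO (0%) and T3 (100%).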

[8] = CCTE_Harrill_HTTr_Viability_DMEM_6hr: (Pilot) CCTE's 6-hour Cell Viability Assessment for the High-Throughput Transcriptomics (HTTr) Platform, in MCF-7 cells cultured in DMEM + 10% fetal bovine serum, Harrill Lab (AID 2283973)
Procedure, shortened: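 MCF-7 cells in DMEM + 10% FBS, eight-point dilution series, 6 h exposure. Membrane integrity by propidium iodide exclusion with high-content imaging; bidirectional fit versus DMSO.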

[9] = CCTE_Harrill_HTTr_Viability_DMEM_12hr: (Pilot) CCTE's 12-hour Cell Viability Assessment for the High-Throughput Transcriptomics (HTTr) Platform, in MCF-7 cells cultured in DMEM + 10% fetal bovine serum, Harrill Lab (AID 2283974)
Procedure, shortened: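 MCF-7 cells in DMEM + 10% FBS exposed 12 h to an eight-point dilution series; membrane integrity scored by propidium iodide exclusion with high-content imaging, bidirectional fitting versus DMSO.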

[10] = CCTE_Harrill_HTTr_Viability_DMEM_24hr: (Pilot) CCTE's 24-hour Cell Viability Assessment for the High-Throughput Transcriptomics (HTTr) Platform, in MCF-7 cells cultured in DMEM + 10% fetal bovine serum, Harrill Lab (AID 2283975)
Procedure, shortened: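 MCF-7 cells in DMEM with 10% FBS exposed for 24 hours to an eight-point dilution series. Membrane integrity by propidium iodide exclusion with high content imaging; bidirectional fit against DMSO.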

[11] = CCTE_Harrill_HTTr_Viability_PRF_DMEM_6hr: (Pilot) CCTE's 6-hour Cell Viability Assessment for the High-Throughput Transcriptomics (HTTr) Platform, in MCF-7 cells cultured phenol red-free DMEM + 10% charcoal-stripped fetal bovine serum, Harrill Lab (AID 2283976)
Procedure, shortened: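 MCF-7 cells in phenol red-free DMEM with 10% charcoal-stripped FBS exposed 6 hours to an eight-point dilution series. Propidium iodide exclusion imaged; curves fitted bidirectionally against DMSO.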

[12] = CCTE_Harrill_HTTr_Viability_PRF_DMEM_12hr: (Pilot) CCTE's 12-hour Cell Viability Assessment for the High-Throughput Transcriptomics (HTTr) Platform, in MCF-7 cells cultured in phenol red-free DMEM + 10% charcoal-stripped fetal bovine serum, Harrill Lab (AID 2283977)
Procedure, shortened: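 MCF-7 cells in phenol red-free DMEM with 10% charcoal-stripped FBS exposed 12 hours to an eight-point dilution series. Viability assessed by high-content imaging of propidium iodide exclusion; bidirectional fit versus DMSO.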

[13] = CCTE_Harrill_HTTr_Viability_PRF_DMEM_24hr: (Pilot) CCTE's 24-hour Cell Viability Assessment for the High-Throughput Transcriptomics (HTTr) Platform, in MCF-7 cells cultured in phenol red-free DMEM + 10% charcoal-stripped fetal bovine serum, Harrill Lab (AID 2283980)
Procedure, shortened: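 MCF-7 cells in phenol red-free DMEM with 10% charcoal-stripped FBS, eight-point dilution series, 24 h exposure. Membrane integrity by propidium iodide exclusion with high content imaging; bidirectional fit vs DMSO.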

[14] = CCTE_Harrill_HTTr_Apoptosis_DMEM_6hr: (Pilot) CCTE's 6-hour Apoptosis Assessment for the High-Throughput Transcriptomics (HTTr) Platform, in MCF-7 cells cultured in DMEM + 10% fetal bovine serum, Harrill Lab (AID 2283981)
Procedure, shortened: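 Caspase-3/7 activation read by high content imaging with CellEvent Caspase 3/7 Green in MCF-7 cells (DMEM + 10% FBS), 6 h after dosing; eight-point dilution series. Bidirectional fitting relative to DMSO baseline.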

[15] = CCTE_Harrill_HTTr_Apoptosis_DMEM_12hr: (Pilot) CCTE's 12-hour Apoptosis Assessment for the High-Throughput Transcriptomics (HTTr) Platform, in MCF-7 cells cultured in DMEM + 10% fetal bovine serum, Harrill Lab (AID 2283982)
Procedure, shortened: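 MCF-7 cells in DMEM + 10% FBS, exposed 12 h to an eight-point dilution series; caspase-3/7 activation imaged with CellEvent Green. Bidirectional fit versus DMSO.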

[16] = CCTE_Harrill_HTTr_Apoptosis_DMEM_24hr: (Pilot) CCTE's 24-hour Apoptosis Assessment for the High-Throughput Transcriptomics (HTTr) Platform, in MCF-7 cells cultured in DMEM + 10% fetal bovine serum, Harrill Lab (AID 2283983)
Procedure, shortened: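 MCF-7 cells in DMEM + 10% FBS, eight-point dilution series, 24 h exposure. Caspase-3/7 activation imaged by high-content imaging with CellEvent Caspase 3/7 Green. Bidirectional curve fitting against DMSO baseline.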

[17] = CCTE_Harrill_HTTr_Apoptosis_PRF_DMEM_6hr: (Pilot) CCTE's 6-hour Apoptosis Assessment for the High-Throughput Transcriptomics (HTTr) Platform, in MCF-7 cells cultured phenol red-free DMEM + 10% charcoal-stripped fetal bovine serum, Harrill Lab (AID 2283984)
Procedure, shortened: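 MCF-7 cells in phenol red-free DMEM + 10% charcoal-stripped FBS, eight-point dilution series, 6 h exposure. Caspase-3/7 activation imaged by high-content imaging with CellEvent Caspase 3/7 Green; bidirectional fit versus DMSO baseline.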

[18] = CCTE_Harrill_HTTr_Apoptosis_PRF_DMEM_12hr: (Pilot) CCTE's 12-hour Apoptosis Assessment for the High-Throughput Transcriptomics (HTTr) Platform, in MCF-7 cells cultured in phenol red-free DMEM + 10% charcoal-stripped fetal bovine serum, Harrill Lab (AID 2283985)
Procedure, shortened: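 MCF-7 cells in phenol red-free DMEM with 10% charcoal-stripped FBS, eight-point dilution series, 12 h exposure. Caspase-3/7 activation imaged by high content imaging with CellEvent Green reagent; bidirectional fit vs DMSO.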

[19] = CCTE_Harrill_HTTr_Apoptosis_PRF_DMEM_24hr: (Pilot) CCTE's 24-hour Apoptosis Assessment for the High-Throughput Transcriptomics (HTTr) Platform, in MCF-7 cells cultured in phenol red-free DMEM + 10% charcoal-stripped fetal bovine serum, Harrill Lab (AID 2283986)
Procedure, shortened: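 MCF-7 cells in phenol red-free DMEM with 10% charcoal-stripped FBS, exposed 24 h across an eight-point dilution series. Caspase-3/7 activation imaged with CellEvent Green by high content imaging; bidirectional fitting against DMSO.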

[20] = molecular target: Retinoic acid receptor RXR-alpha (Homo sapiens) (UniProt P19793); assay: TOX21_TR_RXR_BLA_Antagonist_Followup_ratio: Tox21 Thyroid Hormone Receptor beta Retinoid X Receptor alpha (RXRa) Antagonism Beta-lactamase (BLA) Follow-Up Assay, Ratio (AID 2283972; active means hit-call score of the fitted dose curve at least 0.9, where 1 is the maximum)
Procedure, shortened: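 RXRa-UAS-bla HEK293T cells, 2,500/well in phenol red-free DMEM with 2% charcoal-stripped FBS, 5 h attachment, then compounds (11 concentrations, triplicate) for 16 h at 37C; FRET-B/GCCF4-AM substrate 2 h RT; 460:530 nm ratio, loss of signal vs DMSO.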

Measured: AC50

Ratio of Nucleoli Translocation and Cytoplasm, AR (gene 367), sequence (P10275 whole entry, looked up, the tested form may be a part): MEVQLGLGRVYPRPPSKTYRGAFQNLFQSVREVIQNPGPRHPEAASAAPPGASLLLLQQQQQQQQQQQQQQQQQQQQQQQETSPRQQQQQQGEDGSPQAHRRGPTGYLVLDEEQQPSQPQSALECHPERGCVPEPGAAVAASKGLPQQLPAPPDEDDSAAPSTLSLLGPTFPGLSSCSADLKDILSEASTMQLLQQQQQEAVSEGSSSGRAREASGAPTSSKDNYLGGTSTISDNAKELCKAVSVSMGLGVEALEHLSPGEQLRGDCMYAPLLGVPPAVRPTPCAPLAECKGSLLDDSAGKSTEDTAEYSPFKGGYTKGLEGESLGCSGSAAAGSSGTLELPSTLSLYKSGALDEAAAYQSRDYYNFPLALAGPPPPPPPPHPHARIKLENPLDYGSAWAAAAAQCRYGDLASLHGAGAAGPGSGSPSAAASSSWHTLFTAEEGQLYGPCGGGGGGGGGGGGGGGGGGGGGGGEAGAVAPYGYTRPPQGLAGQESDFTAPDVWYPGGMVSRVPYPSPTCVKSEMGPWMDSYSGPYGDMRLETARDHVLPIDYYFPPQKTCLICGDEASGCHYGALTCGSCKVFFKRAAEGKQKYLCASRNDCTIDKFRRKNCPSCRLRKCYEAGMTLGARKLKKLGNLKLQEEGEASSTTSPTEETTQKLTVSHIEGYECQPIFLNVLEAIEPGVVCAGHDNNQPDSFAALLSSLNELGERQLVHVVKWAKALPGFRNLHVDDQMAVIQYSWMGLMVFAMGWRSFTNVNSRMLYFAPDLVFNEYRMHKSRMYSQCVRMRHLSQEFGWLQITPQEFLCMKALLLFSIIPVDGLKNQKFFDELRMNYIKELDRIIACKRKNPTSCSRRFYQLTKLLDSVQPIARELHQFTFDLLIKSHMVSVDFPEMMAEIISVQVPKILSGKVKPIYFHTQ
Nucleoli Translocation, AR (gene 367), sequence (P10275 whole entry, looked up): as the sequence (P10275 whole entry, looked up, the tested form may be a part) above
Retinoic acid receptor RXR-alpha (Homo sapiens), sequence (P19793 whole entry, looked up): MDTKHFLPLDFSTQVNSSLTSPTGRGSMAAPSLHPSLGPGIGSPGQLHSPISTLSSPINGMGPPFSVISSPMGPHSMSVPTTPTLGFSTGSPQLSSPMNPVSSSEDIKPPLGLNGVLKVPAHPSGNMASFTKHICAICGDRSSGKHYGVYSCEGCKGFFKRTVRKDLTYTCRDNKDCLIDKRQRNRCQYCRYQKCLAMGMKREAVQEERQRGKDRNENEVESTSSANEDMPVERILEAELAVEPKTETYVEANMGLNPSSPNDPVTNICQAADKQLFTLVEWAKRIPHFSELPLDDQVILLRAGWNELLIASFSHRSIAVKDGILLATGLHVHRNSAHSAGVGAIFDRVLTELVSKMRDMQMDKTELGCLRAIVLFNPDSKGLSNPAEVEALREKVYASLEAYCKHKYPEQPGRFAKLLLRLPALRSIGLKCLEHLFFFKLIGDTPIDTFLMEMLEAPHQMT
THRB (gene 7068), sequence (P10828 whole entry, looked up, the tested form may be a part): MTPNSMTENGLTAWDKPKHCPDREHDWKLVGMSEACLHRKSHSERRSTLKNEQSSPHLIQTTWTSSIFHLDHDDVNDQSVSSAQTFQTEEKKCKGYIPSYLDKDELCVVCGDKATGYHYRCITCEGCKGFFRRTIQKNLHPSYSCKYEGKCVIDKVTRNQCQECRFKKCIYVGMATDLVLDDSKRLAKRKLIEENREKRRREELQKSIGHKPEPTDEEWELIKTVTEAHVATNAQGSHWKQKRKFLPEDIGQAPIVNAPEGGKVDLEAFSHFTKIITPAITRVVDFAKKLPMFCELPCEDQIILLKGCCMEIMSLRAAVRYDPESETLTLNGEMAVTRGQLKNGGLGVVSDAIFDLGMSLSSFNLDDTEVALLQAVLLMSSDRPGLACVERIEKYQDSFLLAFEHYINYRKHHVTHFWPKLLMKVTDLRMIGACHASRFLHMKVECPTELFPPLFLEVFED

N#Cc1nn(-c2c(Cl)cc(C(F)(F)F)cc2Cl)c(N)c1S(=O)C(F)(F)F (stereo not given)
active: [1] 50.6 µM
inactive: [2] | [3] | [4]

O=C(Nc1ccccc1)Nc1ccnc(Cl)c1
inactive: [4]
active: [3] 84.5 µM

N#CC(CCc1ccc(Cl)cc1)(Cn1cncn1)c1ccccc1 (stereo not given)
inactive: [2] | [3] | [4]

CCON=C(CC)C1=C(O)CC(c2c(C)cc(C)cc2C)CC1=O (stereo not given)
inactive: [2] | [4]

CS/C(C)=N/OC(=O)N(C)SN(C)C(=O)O/N=C(\C)SC
active: [2] 21.7 µM | [3] 70.8 µM | [4] 13.8 µM

CC(C)(C)c1ccc(CSc2cnn(C(C)(C)C)c(=O)c2Cl)cc1
inactive: [5] | [6]

Cc1cc(Cl)ccc1OCC(=O)O
inactive: [3] | [4]

CN(C)C(=S)SSC(=S)N(C)C
active: [10] 54.6 µM | [13] 46.7 µM | [16] 80.6 µM | [2] 12.6 µM | [4] 9.92 µM
inactive: [5] | [7] | [8] | [9] | [11] | [12] | [6] | [14] | [15] | [17] | [18] | [19] | [3]

CCCC1COC(Cn2cncn2)(c2ccc(Cl)cc2Cl)O1 (stereo not given)
inactive: [8] | [9] | [10] | [11] | [12] | [13] | [14] | [15] | [16] | [17] | [18] | [19] | [4]
active: [3] 92.8 µM

COC(=O)N(OC)c1ccccc1COc1ccn(-c2ccc(Cl)cc2)n1
active: [5] 14.9 µM | [20] 38.3 µM | [6] 7.9 µM
inactive: [7] | [8] | [9] | [10] | [11] | [12] | [13] | [14] | [15] | [16] | [17] | [18] | [19]

C=CC1(C)OC(=O)N(c2cc(Cl)cc(Cl)c2)C1=O (stereo not given)
inactive: [8] | [9] | [10] | [11] | [12] | [13] | [14] | [15] | [16] | [17] | [18] | [19]

N#Cc1cc(Br)c(O)c(Br)c1
inactive: [2]

CO/C=C(/C(=O)OC)c1ccccc1Oc1cc(Oc2ccccc2C#N)ncn1
active: [5] 38.1 µM
inactive: [7] | [20] | [6] | [2] | [4]

CCNc1nc(Cl)nc(NC(C)C)n1
inactive: [8] | [9] | [10] | [11] | [12] | [13] | [14] | [15] | [16] | [17] | [18] | [19]

CCc1nn(C)c(C(=O)NCc2ccc(C(C)(C)C)cc2)c1Cl
inactive: [7] | [20]
active: [5] 4.69 µM | [6] 7.74 µM

CCOC(=O)CC(SP(=S)(OC)OC)C(=O)OCC (stereo not given)
active: [2] 50 µM | [4] 69.2 µM

Cc1ccc(-c2c(Cl)nc(C#N)n2S(=O)(=O)N(C)C)cc1
active: [1] 43.7 µM
inactive: [2] | [3] | [4]

CCCCNC(=O)n1c(NC(=O)OC)nc2ccccc21
inactive: [5] | [7] | [20] | [6] | [2] | [3]

CCCN(CCC)c1c([N+](=O)[O-])cc(S(N)(=O)=O)cc1[N+](=O)[O-]
active: [1] 166 µM [middle of 7 runs]

CC(C)Oc1cc(-n2nc(C(C)(C)C)oc2=O)c(Cl)cc1Cl
inactive: [2] | [3] | [4]

CCNc1nc(Cl)nc(NCC)n1
inactive: [8] | [9] | [10] | [11] | [12] | [13] | [14] | [15] | [16] | [17] | [18] | [19]

CC1=C(C(=O)Nc2ccccc2)SCCO1
inactive: [2]
